Screens as filed in PubChem.
Shiga inhibitor – inhibitors of Shiga toxin in Vero cells | Vero cells, Shiga toxin protein synthesis inhibition reporter | inhibition, % at 38.7 µM | 9.2% of 290,000 active; in the data active means inhibition mostly above about 28%, no sharp cut-off; inactive means mostly below about 43%
Pf growth 96h – P. falciparum growth inhibition at 96 hours; P. falciparum luciferase reporter growth, 96 h; Potency, µM (doses to about 28.7 µM), actives largely listed as inhibitors; 6.9% of 320,000 active; AID 504834
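Plates of compound plus infected erythrocytes (2% hematocrit, 0.05% parasitemia final) incubate 96 hours, 37 C, 5% CO2. Detection reagent added; reduced luminescence from the parasites' luciferase reporter flags inhibition.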
SARS PLP yeast – blocks SARS-CoV papain-like protease in a yeast assay; S. cerevisiae expressing SARS-CoV PLpro, growth rescue; Potency, µM (doses to about 32.9 µM), hits mostly activators; 0.19% of 330,000 active; calls by dose curve; further: nearly all actives have a fitted effect of over 55% in size
AMA1-RON2 inh – AMA1-RON2 (P. falciparum) interaction inhibition. 0.2% of 360,000 active. AlphaScreen AMA1-biotinylated RON2 peptide binding. Potency, µM (series often up to 58.2 µM), most hits filed as inhibitors; further: nearly all actives have a fitted effect of over 45% in size
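AMA1 (3D7) with his tag at 25 nM final met compounds first, then biotinylated RON2 peptide at 25 nM; detection used donor plus acceptor beads, 10 µg/mL apiece, read by AlphaScreen after 30 min at room temperature.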
Pf growth 48h – inhibits P. falciparum growth in the first generation, 48 h | P. falciparum luciferase growth in erythrocytes, 48 h | Potency, µM (highest dose often 28.7 µM), actives largely listed as inhibitors | 5.9% of 310,000 active
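Compounds are pin-transferred into medium, infected erythrocytes (2% hematocrit, 0.1% parasitemia final) are added, and plates sit one parasite generation at 37 C in 5% CO2. Detection reagent is then added and luminescence measured.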
CHX counter – counter-screen for Shiga toxin inhibitors: cycloheximide protein synthesis inhibition; max response, %; cell reporter, cycloheximide protein synthesis inhibition counterscreen; 12% of 300,000 active; in the data active means max response mostly above about 13%, no sharp cut-off; inactive means mostly below about 14%; further: read at 38.3 µM for the half of the compounds with a filed dose
Numbers stand for hits; 0 = inactive; ? = inconclusive; - = not tested or not shown; + = active, no number; [ ] = dose if it differs, or a comment. In the library only some 19% were active in any assay of this set; here they are far more common. Unless noted, the call rests on the fitted dose curve; in most records, active means well fitted curve in the direction sought with a large enough effect; inconclusive means small, poorly fitted or top-dose-only effect, or another doubt; inactive means no such curve, though single readings can be large; an effect the other way counts as inactive or inconclusive.

SMILES	Shiga inhibitor	Pf growth 96h	SARS PLP yeast	AMA1-RON2 inh	Pf growth 48h	CHX counter
Cc1cc(NC(=O)c2ccc(Cl)c([N+](=O)[O-])c2)no1	0	0	0	0	0	0
CCCN1C(=O)c2ccc(C(=O)Nc3cc(C)ccc3O)cc2C1=O	139	0	0	0	0	56
COc1ccc2[nH]cc(CCNS(=O)(=O)c3ccc(F)cc3)c2c1	0	0	0	0	0	0
COc1ccc2c3c(cccc13)OC2=O	0	0	0	0	0	0
CCC(Oc1ccccc1)C(=O)N1CCN(C(=O)C(CC)Oc2ccccc2)CC1 (stereo not drawn)	0	?	0	0	-	0
CCCOC(=O)c1ccc(NC(=O)c2ccc(Br)o2)cc1	52	?	0	0	?	56
Cc1cc(OCC(=O)NC2CCCCC2)ccc1Cl	67	0	0	0	0	30
Cc1ccccc1NC(=O)Cc1cccc(C(F)(F)F)c1	0	0	0	0	0	0
Cc1ccc2cc(C)c3nnc(SCC(=O)Nc4nc5c(s4)CCCC5)n3c2c1C	0	11.7µM	0	0	0	11.9
CCN(CC)S(=O)(=O)c1cc(NC(=O)C(C)OC(=O)c2[nH]c(C)c(C(C)=O)c2C)ccc1C (stereo not drawn)	0	?	0	0	3.7µM	0
CCOC(=O)C1=C(COC(=O)c2ccc(Cl)cc2[N+](=O)[O-])NC(=O)NC1C (stereo not drawn)	-	0	0	0	0	-
Nn1c(SCC(=O)NC2CCCc3ccccc32)nnc1-c1ccc(Cl)cc1Cl (stereo not drawn)	0	?	0	-	0	0
OC(CN1CCCCC1)Cn1c2ccccc2c2ccccc21 (stereo not drawn)	0	0	0	0	?	0
COc1cccc(-c2sc3ccc(OC)cc3c2-c2ccc(OCCN(C)C)cc2)c1	-	-	0	14.1µM	-	-
Nc1c(C(=O)NC2CCCC2)c2nc3ccccc3nc2n1/N=C/c1ccco1	0	0	0	0	-	0
C=CCOC(=O)C(C#N)c1nc2ccccc2nc1N1CCN(c2ccccc2OC)CC1 (stereo not drawn)	0	8.3µM	0	?	5.9µM	0
COc1ccc(Cl)cc1NC(=O)NCC1CCN(Cc2cc(C)ccc2C)CC1	0	?	0	0	0[0.00184 µM]	0
Cc1ccc(S(=O)(=O)N2CCCc3ccccc32)cc1C	23	0	0	0	0	17
CC(C)OCCCNc1ncc2c(n1)CC(c1cccs1)CC2=O (stereo not drawn)	0	13µM	0	0	?	0
COc1ccc2oc(=Nc3cccc(F)c3)c(C(N)=O)cc2c1	73	0	0	0	0	34
Cc1cccc(NC(=O)N2CCN(Cc3ccccc3)CC2)c1	+	0	0	0	0	21.1
N/C(=N\OC(=O)c1ccc(Cl)cc1Cl)c1ccccc1	127.2	0	0	0	0	56.3
Cn1c(Cl)c(C(=O)Nc2ccccc2)c2ccccc21	41	0	0	0	0	23
O=C(NCc1ccco1)C1CCN(c2nnc(-n3cccc3)s2)CC1	0	0	0	0	0	16
O=C(O)c1c(Cl)c(Cl)c(Cl)c(Cl)c1C(=O)OCC1CCCO1 (stereo not drawn)	-	-	-	0	-	-
SMILES	Shiga inhibitor	Pf growth 96h	SARS PLP yeast	AMA1-RON2 inh	Pf growth 48h	CHX counter
CCCNC(=O)c1cc(C2CCCCN2C(=O)CCCc2ccccc2)on1 (stereo not drawn)	-	-	-	0	-	-
CCn1c(NCc2ccccc2Cl)nc2ccccc21	24.4	0	0	0	?	0
CCC(C)(C(=O)NC1CCCCC1)N(CC1CCCO1)C(=O)CNC(=O)c1ccccc1 (stereo not drawn)	0	-	0[6.58 µM]	0	-	0
COC(=O)C1=CN(c2cc(C)cc(C)c2)C=C(C(=O)OC)C1c1ccc(OC)c(O)c1	0	?	0	0	0	0
Cc1nonc1OCCN1CCN(c2ccc([N+](=O)[O-])cc2)CC1	0	?	0	0	?	20
CC(C)CC(NC(=O)OCc1ccccc1)C(=O)NC(Cc1c[nH]c2ccccc12)C(=O)O (stereo not drawn)	-	-	-	0	-	-
CC(=O)N1CCc2cc(NC(=O)c3ccc(C)cc3)ccc21	46.7	-	0	0	0	33.7
Cc1ccc(-n2c(Cc3cccn3C)nnc2SCC(=O)NCc2ccco2)cc1	0	0	0	0	8.3µM	0
CC(C)Oc1ccc(S(=O)(=O)N2CCOCC2)cc1NC(=O)c1ccc(N2CCCC2=O)cc1	0	1.3µM	0	0	4.1µM	0
CC/C(=N/Nc1ccccc1Cl)c1cnnc(-c2ccccc2)n1	0	1µM	0	0	2.3µM	0
Cc1nn(C(=O)c2cccs2)c(N)c1-c1ccccc1	68	0	0	0	0	35
COc1ccc(OCCC(=O)OCC(=O)NCc2ccc(F)cc2)cc1	0	0	0	0	0	0
Cc1ccc(C(=O)COC(=O)c2ccc(Br)o2)cc1C	62.7	0	0	0	-	40.3
COc1ccc(C2SCCN2C(=S)Nc2ccc(F)cc2)cc1 (stereo not drawn)	0	?	0	0	?	0
O=C(C1CC(c2ccc(F)cc2)=NO1)N1CCC2(CC1)OCCO2 (stereo not drawn)	71	-	0	0	-	45
Cn1c(COc2ccc3ccccc3c2)nnc1SCC(=O)OC1CCCCC1	0	0	0	0	0	0
Brc1ccc(Oc2ncc(CN3CCN(c4ccccc4)CC3)s2)cc1	0	?	0	?	-	0
O=C(c1ccc(C(F)(F)F)cc1)N1CCC(=O)N(C(COCc2ccccc2)Cc2ccccc2)CC1 (stereo not drawn)	0	8.3µM	0	0	?	0
CCN(CC)c1ccc(/C=N/NC(=O)OC(C)(C)C)cc1	85	0	0	0	0	34
COc1ccc(NC(=O)C2Cc3ccccc3C(=O)O2)cc1 (stereo not drawn)	0	0	0	0	0	12.2
CCN(CC)Cc1cc(Nc2c3ccccc3nc3c4ccccc4n(C)c23)cc(CN(CC)CC)c1O	-	-	-	11.2µM	-	-
COc1ccc(S(=O)(=O)N2CCOCC2)cc1NC(=O)c1ccc(-n2nc(C)cc2C)cc1	0	?	0	0	10µM	0
O=C(NCCc1ccccc1)c1ccc(NS(=O)(=O)c2ccc3[nH]c(=O)[nH]c3c2)cc1	-	0	0	0	0	-
Cc1[nH]c(=O)c(C#N)cc1-c1ccc2nccn2c1	0	0	-	-	0	0
COc1ccc(CN2C(=O)c3cccnc3C2=O)cc1S(=O)(=O)NCc1ccccc1	0	0	0	0	0	0
SMILES	Shiga inhibitor	Pf growth 96h	SARS PLP yeast	AMA1-RON2 inh	Pf growth 48h	CHX counter
O=C(COc1ccc(F)cc1)Nc1nnc(C2CCCCC2)s1	0	0	0	0	?	0
Cn1c(SCC(=O)NC2CCCC2)nnc1-c1ccccn1	0	?	0	0	0	0
O=C(O)c1cccc(S(=O)(=O)N2CCN(C(c3ccccc3)c3ccccc3)CC2)c1	0	13µM	0	0	10µM	0
c1ccc2c(c1)oc1c(NCCN3CCOCC3)ncnc12	0	?	0	0	0	0
Cn1c(=O)c2ncn(CC(=O)Nc3nc(-c4ccc(Cl)cc4)cs3)c2n(C)c1=O	0	0	0	0	0	0
CCNC(=O)CN(c1ccc(Cl)cc1)S(=O)(=O)c1ccccc1	0	-	0	0	0	0
